Measured values reported in the supplement of paper PMC10849652.
Targets with a hit are over-represented here; the source holds about 7,900 in all. About 0.6% of all pairs of compound and target were hits.

Legend:
Assay in all cases: log2 fold change, soluble protein after heating vs DMSO (PISA); higher = thermal stabilisation; K562 cells, 10 uM, 30 min; active = over 0.2 and 3.5 SD of the protein, either way, in both replicates (recomputed)
[1] = compound: C1=CC=C(C=C1)[C@H](COC2=CC3=C(C=C2)NC(=O)N3)NC(=O)C4=CC=CN(C4=O)CC5=CC(=C(C=C5)F)F
Summary of the method: (§1)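 Values are thermal stability changes relative to control samples and are taken from duplicates. They are stated as log2 fold changes. Before quantification by TMTpro 16plex LC-MS/MS with equalised channel sums, K562 cells at 2×10^6 cells/mL were treated with 10 μM compound for 30 min, heated in aliquots for 3 min across 48°C-58°C, pooled, extracted in PBS with 0.5% NP-40 at 4°C, and centrifuged at 21,000xg for 90 min to give the soluble supernatant.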

[2] = compound: CC1=C(SC2=C1C(=N[C@H](C3=NN=C(N32)C)CC(=O)N)C4=CC=C(C=C4)Cl)C
Summary of the method: as §1

[3] = compound: CC1=C2C(=CC=C1)N=C(N(C2=O)C3=CC=CC=C3C)CN4C=NC5=C(N=CN=C54)N
Summary of the method: as §1

[4] = compound: Cc1sc2c(c1C)C(c1ccc(Cl)cc1)=N[C@@H](CC(=O)OC(C)(C)C)c1nnc(C)n1-2
Summary of the method: as §1

[5] = compound: c1ccc([C@@H]2C[C@H]2NC2CCNCC2)cc1
Summary of the method: as §1

Measured: log2 fold change

ALKBH5 (UniProt Q6P6C2)
inactive: [1] 0.065 | [2] -0.002 | [3] 0.085 | [4] -0.024 | [5] 0.028

ATP13A3 (UniProt Q9H7F0)
inactive: [1] -0.038 | [2] 0.008 | [3] 0.016 | [4] 0.018 | [5] -0.101

APOH (UniProt P02749)
inactive: [1] -0.265 | [2] -0.106 | [3] 0.073 | [4] -0.051 | [5] 0.199

ADD2 (UniProt P35612)
inactive: [1] 0.005 | [2] 0.044 | [3] 0.014 | [4] -0.024 | [5] 0.016

BRIP1 (UniProt Q9BX63)
inactive: [1] 0.042 | [2] -0.005 | [3] 0 | [4] -0.042 | [5] 0.122

BRAF (UniProt P15056)
inactive: [1] -0.04 | [2] 0.075 | [3] 0.041 | [4] -0.018 | [5] -0.027

BCAP29 isoform 2 (UniProt Q9UHQ4)
inactive: [1] -0.017 | [2] 0.029 | [3] 0.035 | [4] -0.008 | [5] 0.032

ABHD11 (UniProt Q8NFV4)
Chain of UniProt Q8NFV4 (Q8NFV4 whole entry, looked up): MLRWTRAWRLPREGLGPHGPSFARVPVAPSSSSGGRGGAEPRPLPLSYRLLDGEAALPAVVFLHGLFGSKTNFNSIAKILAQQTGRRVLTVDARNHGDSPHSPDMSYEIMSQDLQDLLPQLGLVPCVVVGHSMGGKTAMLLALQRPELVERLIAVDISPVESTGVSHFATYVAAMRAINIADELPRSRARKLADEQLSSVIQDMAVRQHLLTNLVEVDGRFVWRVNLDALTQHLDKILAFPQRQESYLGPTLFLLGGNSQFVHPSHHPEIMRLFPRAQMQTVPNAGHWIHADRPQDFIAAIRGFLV
inactive: [1] -0.008 | [2] 0.127 | [3] 0.136 | [4] -0.12 | [5] -0.037

AUH (UniProt Q13825)
inactive: [1] 0.015 | [2] 0.065 | [3] -0.116 | [4] -0.042 | [5] -0.001

ADPRHL2 (UniProt Q9NX46)
inactive: [1] -0.09 | [2] 0.08 | [3] 0.034 | [4] -0.057 | [5] -0.087

ATRN (UniProt O75882)
inactive: [1] -0.011 | [2] -0.031 | [3] 0.027 | [4] -0.055 | [5] 0.006

ARMC10 (UniProt Q8N2F6)
inactive: [1] 0.035 | [2] -0.017 | [3] -0.006 | [4] 0.012 | [5] -0.009

BLOC1S3 (UniProt Q6QNY0)
Chain of UniProt Q6QNY0 (Q6QNY0 whole entry, looked up): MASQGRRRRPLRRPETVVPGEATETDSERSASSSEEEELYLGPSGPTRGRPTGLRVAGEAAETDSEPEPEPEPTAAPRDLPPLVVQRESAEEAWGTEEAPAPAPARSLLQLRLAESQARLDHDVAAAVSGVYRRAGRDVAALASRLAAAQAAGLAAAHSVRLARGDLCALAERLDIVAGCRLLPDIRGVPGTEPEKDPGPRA
inactive: [1] -0.048 | [2] 0.084 | [3] 0.088 | [4] -0.113 | [5] -0.06

B4GALNT1 (UniProt Q00973)
inactive: [1] -0.029 | [2] -0.068 | [3] -0.001 | [4] -0.102 | [5] -0.062

APPL1 (UniProt Q9UKG1)
inactive: [1] -0.027 | [2] 0.122 | [3] 0.086 | [4] -0.025 | [5] -0.049

AARSD1 isoform 3 (UniProt Q9BTE6)
inactive: [1] -0.053 | [2] -0.068 | [3] 0.039 | [4] 0.047 | [5] 0.023

ATG4B isoform 2 (UniProt Q9Y4P1)
inactive: [1] -0.079 | [2] 0.056 | [3] 0.166 | [4] 0.188 | [5] 0.07

ATIC (UniProt P31939)
inactive: [1] -0.023 | [2] 0.039 | [3] 0.073 | [4] -0.041 | [5] -0.012

ANKZF1 (UniProt Q9H8Y5)
inactive: [1] -0.113 | [2] -0.037 | [3] -0.01 | [4] 0.15 | [5] -0.008

ASNS (UniProt P08243)
inactive: [1] 0.025 | [2] 0.044 | [3] 0.027 | [4] -0.008 | [5] -0.019

ASS1 (UniProt P00966)
Chain of UniProt P00966 (P00966 whole entry, looked up): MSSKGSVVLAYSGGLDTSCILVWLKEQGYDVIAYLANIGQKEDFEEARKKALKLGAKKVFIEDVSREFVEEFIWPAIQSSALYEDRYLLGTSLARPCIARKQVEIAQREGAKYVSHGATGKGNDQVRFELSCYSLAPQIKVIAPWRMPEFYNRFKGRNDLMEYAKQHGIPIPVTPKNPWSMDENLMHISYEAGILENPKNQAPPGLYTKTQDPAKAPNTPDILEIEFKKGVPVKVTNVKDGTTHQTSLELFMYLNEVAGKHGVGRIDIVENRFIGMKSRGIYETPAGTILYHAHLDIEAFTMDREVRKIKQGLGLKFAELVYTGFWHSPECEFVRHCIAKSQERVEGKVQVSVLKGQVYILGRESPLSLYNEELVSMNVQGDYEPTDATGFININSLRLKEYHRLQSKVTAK
inactive: [1] -0.099 | [2] -0.036 | [3] 0.032 | [4] -0.141 | [5] -0.146

ABITRAM (UniProt Q9NX38)
Chain of UniProt Q9NX38 (Q9NX38 whole entry, looked up): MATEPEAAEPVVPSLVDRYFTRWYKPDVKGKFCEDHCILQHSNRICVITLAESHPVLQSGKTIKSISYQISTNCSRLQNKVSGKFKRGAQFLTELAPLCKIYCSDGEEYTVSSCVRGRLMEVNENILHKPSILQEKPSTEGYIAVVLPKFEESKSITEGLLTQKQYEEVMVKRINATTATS
inactive: [1] -0.037 | [2] 0.145 | [3] 0.032 | [4] -0.044 | [5] -0.016

BST2 (UniProt Q10589)
inactive: [1] 0.056 | [2] 0.019 | [3] -0.012 | [4] 0.068 | [5] 0.055

BRD8 isoform 2 (UniProt Q9H0E9)
Chain of UniProt Q9H0E9 (Q9H0E9 whole entry, looked up): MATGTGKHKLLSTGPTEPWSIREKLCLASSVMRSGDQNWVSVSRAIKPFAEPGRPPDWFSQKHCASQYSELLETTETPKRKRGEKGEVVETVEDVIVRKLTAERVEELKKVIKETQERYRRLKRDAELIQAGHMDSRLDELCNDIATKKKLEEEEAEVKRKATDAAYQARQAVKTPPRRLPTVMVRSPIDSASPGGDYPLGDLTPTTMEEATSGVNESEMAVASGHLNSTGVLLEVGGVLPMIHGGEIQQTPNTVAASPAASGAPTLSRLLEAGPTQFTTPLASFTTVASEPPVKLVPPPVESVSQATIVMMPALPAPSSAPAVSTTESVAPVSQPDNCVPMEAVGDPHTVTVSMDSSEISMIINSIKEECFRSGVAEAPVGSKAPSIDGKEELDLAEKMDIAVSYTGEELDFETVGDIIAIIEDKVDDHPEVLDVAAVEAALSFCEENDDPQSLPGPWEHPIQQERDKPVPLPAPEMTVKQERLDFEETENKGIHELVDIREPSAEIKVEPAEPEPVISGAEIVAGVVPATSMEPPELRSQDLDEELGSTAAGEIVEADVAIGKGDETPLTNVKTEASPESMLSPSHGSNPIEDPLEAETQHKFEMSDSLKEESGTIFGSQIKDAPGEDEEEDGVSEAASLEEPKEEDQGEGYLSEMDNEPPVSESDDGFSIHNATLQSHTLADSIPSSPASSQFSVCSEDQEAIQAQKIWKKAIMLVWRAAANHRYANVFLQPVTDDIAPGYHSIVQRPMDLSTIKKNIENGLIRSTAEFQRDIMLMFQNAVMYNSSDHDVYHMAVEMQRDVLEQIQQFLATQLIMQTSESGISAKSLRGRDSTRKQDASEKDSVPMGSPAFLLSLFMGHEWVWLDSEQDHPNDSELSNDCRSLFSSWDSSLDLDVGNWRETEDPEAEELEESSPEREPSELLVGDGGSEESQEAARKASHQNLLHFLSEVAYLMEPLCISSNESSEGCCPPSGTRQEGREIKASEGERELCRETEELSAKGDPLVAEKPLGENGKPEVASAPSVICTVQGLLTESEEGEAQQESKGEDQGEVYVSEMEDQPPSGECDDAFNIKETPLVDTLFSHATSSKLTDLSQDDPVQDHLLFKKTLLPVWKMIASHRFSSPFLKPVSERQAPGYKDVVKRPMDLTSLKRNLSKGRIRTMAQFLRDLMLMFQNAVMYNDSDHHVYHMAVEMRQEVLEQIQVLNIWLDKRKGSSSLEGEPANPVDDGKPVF
inactive: [1] 0.035 | [2] -0.091 | [3] 0.167 | [4] 0.046 | [5] 0.038

BYSL (UniProt Q13895)
inactive: [1] 0.001 | [2] -0.085 | [3] -0.09 | [4] 0.02 | [5] -0.042

ARFGEF1 (UniProt Q9Y6D6)
inactive: [1] -0.012 | [2] 0.034 | [3] 0.014 | [4] -0.063 | [5] -0.061

AP2A1 (UniProt O95782)
Chain of UniProt O95782 (O95782 whole entry, looked up): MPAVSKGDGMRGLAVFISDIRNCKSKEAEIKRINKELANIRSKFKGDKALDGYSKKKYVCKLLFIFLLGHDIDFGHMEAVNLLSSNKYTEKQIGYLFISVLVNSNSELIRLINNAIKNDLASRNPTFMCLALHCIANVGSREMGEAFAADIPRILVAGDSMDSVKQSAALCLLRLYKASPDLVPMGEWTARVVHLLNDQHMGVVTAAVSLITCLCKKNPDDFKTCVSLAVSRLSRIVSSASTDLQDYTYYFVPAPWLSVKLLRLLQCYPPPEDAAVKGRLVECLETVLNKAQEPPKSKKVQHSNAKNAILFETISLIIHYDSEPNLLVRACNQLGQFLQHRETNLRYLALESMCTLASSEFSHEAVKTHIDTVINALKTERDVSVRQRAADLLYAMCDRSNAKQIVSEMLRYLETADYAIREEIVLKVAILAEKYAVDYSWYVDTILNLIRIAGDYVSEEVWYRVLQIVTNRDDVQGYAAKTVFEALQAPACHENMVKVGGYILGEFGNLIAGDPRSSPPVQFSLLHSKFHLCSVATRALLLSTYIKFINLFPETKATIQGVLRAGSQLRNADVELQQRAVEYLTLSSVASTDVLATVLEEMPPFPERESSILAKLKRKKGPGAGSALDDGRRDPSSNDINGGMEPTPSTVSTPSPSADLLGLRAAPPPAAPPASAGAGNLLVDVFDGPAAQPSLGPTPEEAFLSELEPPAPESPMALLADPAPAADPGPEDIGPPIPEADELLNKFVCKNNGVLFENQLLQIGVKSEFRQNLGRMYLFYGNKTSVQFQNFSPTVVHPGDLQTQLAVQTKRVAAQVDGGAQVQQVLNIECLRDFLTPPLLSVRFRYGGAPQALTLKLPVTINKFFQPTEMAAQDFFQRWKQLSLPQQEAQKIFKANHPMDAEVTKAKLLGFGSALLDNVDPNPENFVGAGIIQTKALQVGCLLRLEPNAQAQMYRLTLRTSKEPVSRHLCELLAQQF
inactive: [1] -0.001 | [2] -0.021 | [3] -0.028 | [4] 0.047 | [5] -0.005

AP2M1 (UniProt C9JTK4)
inactive: [1] -0.113 | [2] 0.083 | [3] 0.131 | [4] 0.136 | [5] -0.076

ACSL1 (UniProt P33121)
inactive: [1] -0.019 | [2] 0.043 | [3] 0.064 | [4] 0.001 | [5] -0.03

AAR2 (UniProt Q9Y312)
inactive: [1] 0.024 | [2] 0.08 | [3] -0.053 | [4] 0.069 | [5] -0.012

AK6 (UniProt Q9Y3D8)
inactive: [1] -0.043 | [2] 0.042 | [3] 0.2 | [4] -0.014 | [5] -0.008

BRD2 isoform 2 (UniProt P25440)
inactive: [1] -0.257 | [3] 0.092 | [5] 0.029
active: [2] 2.34 | [4] 2.33

ATL2 (UniProt Q8NHH9)
Chain of UniProt Q8NHH9 (Q8NHH9 whole entry, looked up): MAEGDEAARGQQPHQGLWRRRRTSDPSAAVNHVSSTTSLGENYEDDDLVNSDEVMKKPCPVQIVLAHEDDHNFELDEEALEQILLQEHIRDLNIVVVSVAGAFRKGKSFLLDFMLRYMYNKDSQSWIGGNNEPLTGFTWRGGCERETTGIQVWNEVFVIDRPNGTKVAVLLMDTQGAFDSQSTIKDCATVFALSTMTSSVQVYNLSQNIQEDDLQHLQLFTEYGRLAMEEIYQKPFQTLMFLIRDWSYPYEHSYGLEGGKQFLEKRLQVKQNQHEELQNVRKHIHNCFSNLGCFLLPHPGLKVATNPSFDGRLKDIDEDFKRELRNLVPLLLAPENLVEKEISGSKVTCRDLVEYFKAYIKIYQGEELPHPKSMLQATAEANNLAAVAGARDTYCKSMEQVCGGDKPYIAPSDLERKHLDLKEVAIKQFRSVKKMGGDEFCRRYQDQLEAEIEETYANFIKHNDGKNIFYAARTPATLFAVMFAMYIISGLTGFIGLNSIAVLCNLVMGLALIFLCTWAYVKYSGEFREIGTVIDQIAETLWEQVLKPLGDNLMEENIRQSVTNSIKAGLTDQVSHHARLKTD
inactive: [1] -0.019 | [2] 0.05 | [3] 0.091 | [4] -0.012 | [5] -0.077

ATP1A1 (UniProt P05023)
inactive: [1] 0.009 | [2] 0.051 | [3] -0.045 | [4] 0 | [5] -0.01

BOP1 (UniProt Q14137)
inactive: [1] 0.096 | [2] -0.099 | [3] 0.01 | [4] -0.036 | [5] -0.01

ADK (UniProt P55263)
inactive: [1] 0.026 | [2] 0.036 | [3] 0.154 | [4] -0.008 | [5] -0.057

BRK1 isoform 2 (UniProt Q8WUW1)
Chain of UniProt Q8WUW1 (Q8WUW1 whole entry, looked up): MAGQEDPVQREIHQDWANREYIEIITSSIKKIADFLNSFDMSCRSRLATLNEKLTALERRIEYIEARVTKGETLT
inactive: [1] 0.018 | [2] -0.018 | [3] 0.025 | [4] -0.055 | [5] -0.013

AARS2 (UniProt Q5JTZ9)
inactive: [1] -0.047 | [2] 0.081 | [3] 0.044 | [4] 0.005 | [5] -0.016

ANK2 (UniProt Q01484)
inactive: [1] -0.019 | [2] 0.058 | [3] 0.071 | [4] 0.159 | [5] 0.02

AKR1C2 (UniProt P52895)
inactive: [1] 0 | [2] -0.04 | [3] 0.086 | [4] 0.057 | [5] -0.011

AGPAT5 (UniProt Q9NUQ2)
Chain of UniProt Q9NUQ2 (Q9NUQ2 whole entry, looked up): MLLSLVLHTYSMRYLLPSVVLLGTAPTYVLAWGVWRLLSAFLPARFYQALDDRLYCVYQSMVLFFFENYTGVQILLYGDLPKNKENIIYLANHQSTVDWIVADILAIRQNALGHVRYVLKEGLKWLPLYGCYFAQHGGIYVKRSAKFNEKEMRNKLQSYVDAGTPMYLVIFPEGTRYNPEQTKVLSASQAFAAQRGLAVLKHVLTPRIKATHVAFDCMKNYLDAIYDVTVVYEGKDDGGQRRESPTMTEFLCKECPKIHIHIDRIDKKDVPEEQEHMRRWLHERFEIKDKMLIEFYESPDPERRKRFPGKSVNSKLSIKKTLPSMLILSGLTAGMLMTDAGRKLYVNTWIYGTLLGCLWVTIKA
inactive: [1] -0.015 | [2] 0.064 | [3] 0.007 | [4] -0.008 | [5] -0.025

ACIN1 (UniProt Q9UKV3)
inactive: [1] 0.003 | [2] 0.095 | [3] 0.038 | [4] 0.023 | [5] -0.018

ARF4 (UniProt P18085)
inactive: [1] 0 | [2] 0.045 | [3] 0.053 | [4] -0.082 | [5] -0.015

ABHD17A isoform 2 (UniProt Q96GS6)
inactive: [1] 0.029 | [2] 0.079 | [3] 0.122 | [4] -0.148 | [5] -0.012

BLVRB (UniProt P30043)
Chain of UniProt P30043 (P30043 whole entry, looked up): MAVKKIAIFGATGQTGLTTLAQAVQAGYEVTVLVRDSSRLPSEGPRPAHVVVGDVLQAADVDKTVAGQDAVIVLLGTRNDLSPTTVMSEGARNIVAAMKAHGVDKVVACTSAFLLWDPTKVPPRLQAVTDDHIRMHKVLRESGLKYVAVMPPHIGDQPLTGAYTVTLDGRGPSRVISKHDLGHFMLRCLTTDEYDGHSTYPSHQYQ
inactive: [1] -0.029 | [2] 0.027 | [3] -0.01 | [4] -0.006 | [5] 0.013

ATAD1 (UniProt Q8NBU5)
inactive: [1] 0.016 | [2] 0.055 | [3] 0.063 | [4] -0.027 | [5] -0.02

ABHD16A (UniProt O95870)
inactive: [1] -0.005 | [2] 0.011 | [3] 0.026 | [4] 0.066 | [5] -0.088

BCL9L (UniProt Q86UU0)
inactive: [1] 0.001 | [2] -0.028 | [3] 0.019 | [4] 0.051 | [5] 0.05

ADH5 (UniProt P11766)
inactive: [1] 0.026 | [2] 0.024 | [3] 0.025 | [4] -0.023 | [5] 0.017

AKAP8 (UniProt O43823)
inactive: [1] 0.012 | [2] -0.03 | [3] 0.105 | [4] -0.018
active: [5] 0.347

ATP23 (UniProt Q9Y6H3)
inactive: [1] -0.023 | [2] -0.031 | [3] -0.009 | [4] -0.052 | [5] -0.053

ARFIP1 (UniProt P53367)
Chain of UniProt P53367 (P53367 whole entry, looked up): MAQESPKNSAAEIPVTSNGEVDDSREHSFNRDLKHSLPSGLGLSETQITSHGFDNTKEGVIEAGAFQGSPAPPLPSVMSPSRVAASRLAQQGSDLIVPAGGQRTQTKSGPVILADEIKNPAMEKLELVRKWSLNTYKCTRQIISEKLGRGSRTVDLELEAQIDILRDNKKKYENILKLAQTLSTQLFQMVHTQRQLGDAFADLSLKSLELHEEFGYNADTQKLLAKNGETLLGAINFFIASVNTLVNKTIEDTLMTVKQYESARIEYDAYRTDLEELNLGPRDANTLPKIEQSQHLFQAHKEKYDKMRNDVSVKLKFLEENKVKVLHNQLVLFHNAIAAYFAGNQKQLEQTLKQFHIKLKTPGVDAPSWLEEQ
inactive: [1] 0.04 | [2] 0.042 | [3] 0.051 | [4] -0.065 | [5] -0.03

ARL3 (UniProt P36405)
inactive: [1] -0.002 | [2] 0.04 | [3] 0.038 | [4] -0.06 | [5] -0.005
